Reference: the supplement of paper PMC11001985
A number with no mark means an inactive call.

Compound: C#CCNC(=O)CCSSCCC(=O)NCCc1ccc(C=O)c(C=O)c1
Test: lysine labeling ratio R10:1 (500 µM / 50 µM probe), SILAC-ABPP in living cells; higher = lower intrinsic lysine reactivity toward the probe, active = 2 or less
Details: HeLa; probe concentrations 500 vs 50 µM
Procedure, shortened: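 Measurements came from LC-MS/MS on a TIMS-TOF Pro of mixed SILAC light and heavy HeLa lysates after click to biotin-azide, trypsin digestion, neutravidin capture, DTT release and alkylation. Before lysis, the living cells sat in PBS at room temperature with 50 µM or 500 µM of an alkyne-tagged, disulfide-linked lysine probe, and labels were swapped forward and reverse. R per lysine is the median across both swap directions of the filtered median high-probe/low-probe MS1 peptide ratio. The cap is 20.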

Sequence of UniProt P35579 (P35579 whole entry): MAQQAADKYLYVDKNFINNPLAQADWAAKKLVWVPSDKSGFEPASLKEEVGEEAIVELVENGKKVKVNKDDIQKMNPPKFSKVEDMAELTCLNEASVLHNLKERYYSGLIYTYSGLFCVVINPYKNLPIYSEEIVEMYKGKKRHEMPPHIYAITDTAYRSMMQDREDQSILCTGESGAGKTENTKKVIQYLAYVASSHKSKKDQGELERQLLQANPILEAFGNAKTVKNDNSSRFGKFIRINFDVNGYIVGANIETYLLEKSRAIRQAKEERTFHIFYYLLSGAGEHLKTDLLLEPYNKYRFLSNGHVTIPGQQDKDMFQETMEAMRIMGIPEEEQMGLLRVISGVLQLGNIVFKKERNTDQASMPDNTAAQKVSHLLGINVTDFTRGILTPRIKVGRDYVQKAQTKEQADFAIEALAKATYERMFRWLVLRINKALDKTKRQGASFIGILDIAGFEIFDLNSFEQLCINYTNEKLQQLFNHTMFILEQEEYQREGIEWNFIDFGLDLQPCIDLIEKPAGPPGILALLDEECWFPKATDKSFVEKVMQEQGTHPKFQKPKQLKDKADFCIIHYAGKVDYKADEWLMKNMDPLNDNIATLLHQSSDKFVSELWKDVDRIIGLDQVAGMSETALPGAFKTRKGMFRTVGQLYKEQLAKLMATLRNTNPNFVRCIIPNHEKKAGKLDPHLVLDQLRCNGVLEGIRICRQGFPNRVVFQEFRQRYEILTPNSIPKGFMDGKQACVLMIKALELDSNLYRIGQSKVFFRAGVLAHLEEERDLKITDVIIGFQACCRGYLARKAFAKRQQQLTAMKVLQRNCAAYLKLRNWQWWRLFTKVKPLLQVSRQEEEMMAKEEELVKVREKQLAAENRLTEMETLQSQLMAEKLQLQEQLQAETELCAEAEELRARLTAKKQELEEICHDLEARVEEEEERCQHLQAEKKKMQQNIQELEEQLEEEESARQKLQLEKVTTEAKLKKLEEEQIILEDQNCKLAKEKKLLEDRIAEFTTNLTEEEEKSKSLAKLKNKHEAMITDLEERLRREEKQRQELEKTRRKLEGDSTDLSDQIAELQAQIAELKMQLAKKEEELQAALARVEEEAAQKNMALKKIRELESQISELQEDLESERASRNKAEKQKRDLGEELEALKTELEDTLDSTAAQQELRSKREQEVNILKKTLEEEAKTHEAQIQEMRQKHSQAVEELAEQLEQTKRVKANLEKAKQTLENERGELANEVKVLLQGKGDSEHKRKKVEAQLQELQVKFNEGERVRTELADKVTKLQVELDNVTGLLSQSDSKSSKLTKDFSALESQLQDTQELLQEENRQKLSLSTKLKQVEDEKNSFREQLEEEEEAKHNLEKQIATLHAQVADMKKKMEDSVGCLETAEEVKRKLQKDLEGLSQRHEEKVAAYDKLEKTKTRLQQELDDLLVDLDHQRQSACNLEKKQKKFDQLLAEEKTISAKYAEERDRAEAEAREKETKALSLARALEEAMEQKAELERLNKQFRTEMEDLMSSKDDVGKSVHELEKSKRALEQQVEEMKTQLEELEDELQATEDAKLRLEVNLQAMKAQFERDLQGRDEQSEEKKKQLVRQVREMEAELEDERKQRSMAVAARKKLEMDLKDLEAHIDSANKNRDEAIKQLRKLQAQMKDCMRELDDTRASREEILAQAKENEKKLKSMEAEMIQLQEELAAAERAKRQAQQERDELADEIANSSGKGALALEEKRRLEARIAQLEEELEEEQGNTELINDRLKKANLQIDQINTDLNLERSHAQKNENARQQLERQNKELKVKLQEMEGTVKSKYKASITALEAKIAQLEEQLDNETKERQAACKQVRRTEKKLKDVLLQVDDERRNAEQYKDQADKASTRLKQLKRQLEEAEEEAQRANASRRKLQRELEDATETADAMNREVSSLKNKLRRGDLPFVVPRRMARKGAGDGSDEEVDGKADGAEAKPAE
Sequence of UniProt O75369 (O75369 whole entry): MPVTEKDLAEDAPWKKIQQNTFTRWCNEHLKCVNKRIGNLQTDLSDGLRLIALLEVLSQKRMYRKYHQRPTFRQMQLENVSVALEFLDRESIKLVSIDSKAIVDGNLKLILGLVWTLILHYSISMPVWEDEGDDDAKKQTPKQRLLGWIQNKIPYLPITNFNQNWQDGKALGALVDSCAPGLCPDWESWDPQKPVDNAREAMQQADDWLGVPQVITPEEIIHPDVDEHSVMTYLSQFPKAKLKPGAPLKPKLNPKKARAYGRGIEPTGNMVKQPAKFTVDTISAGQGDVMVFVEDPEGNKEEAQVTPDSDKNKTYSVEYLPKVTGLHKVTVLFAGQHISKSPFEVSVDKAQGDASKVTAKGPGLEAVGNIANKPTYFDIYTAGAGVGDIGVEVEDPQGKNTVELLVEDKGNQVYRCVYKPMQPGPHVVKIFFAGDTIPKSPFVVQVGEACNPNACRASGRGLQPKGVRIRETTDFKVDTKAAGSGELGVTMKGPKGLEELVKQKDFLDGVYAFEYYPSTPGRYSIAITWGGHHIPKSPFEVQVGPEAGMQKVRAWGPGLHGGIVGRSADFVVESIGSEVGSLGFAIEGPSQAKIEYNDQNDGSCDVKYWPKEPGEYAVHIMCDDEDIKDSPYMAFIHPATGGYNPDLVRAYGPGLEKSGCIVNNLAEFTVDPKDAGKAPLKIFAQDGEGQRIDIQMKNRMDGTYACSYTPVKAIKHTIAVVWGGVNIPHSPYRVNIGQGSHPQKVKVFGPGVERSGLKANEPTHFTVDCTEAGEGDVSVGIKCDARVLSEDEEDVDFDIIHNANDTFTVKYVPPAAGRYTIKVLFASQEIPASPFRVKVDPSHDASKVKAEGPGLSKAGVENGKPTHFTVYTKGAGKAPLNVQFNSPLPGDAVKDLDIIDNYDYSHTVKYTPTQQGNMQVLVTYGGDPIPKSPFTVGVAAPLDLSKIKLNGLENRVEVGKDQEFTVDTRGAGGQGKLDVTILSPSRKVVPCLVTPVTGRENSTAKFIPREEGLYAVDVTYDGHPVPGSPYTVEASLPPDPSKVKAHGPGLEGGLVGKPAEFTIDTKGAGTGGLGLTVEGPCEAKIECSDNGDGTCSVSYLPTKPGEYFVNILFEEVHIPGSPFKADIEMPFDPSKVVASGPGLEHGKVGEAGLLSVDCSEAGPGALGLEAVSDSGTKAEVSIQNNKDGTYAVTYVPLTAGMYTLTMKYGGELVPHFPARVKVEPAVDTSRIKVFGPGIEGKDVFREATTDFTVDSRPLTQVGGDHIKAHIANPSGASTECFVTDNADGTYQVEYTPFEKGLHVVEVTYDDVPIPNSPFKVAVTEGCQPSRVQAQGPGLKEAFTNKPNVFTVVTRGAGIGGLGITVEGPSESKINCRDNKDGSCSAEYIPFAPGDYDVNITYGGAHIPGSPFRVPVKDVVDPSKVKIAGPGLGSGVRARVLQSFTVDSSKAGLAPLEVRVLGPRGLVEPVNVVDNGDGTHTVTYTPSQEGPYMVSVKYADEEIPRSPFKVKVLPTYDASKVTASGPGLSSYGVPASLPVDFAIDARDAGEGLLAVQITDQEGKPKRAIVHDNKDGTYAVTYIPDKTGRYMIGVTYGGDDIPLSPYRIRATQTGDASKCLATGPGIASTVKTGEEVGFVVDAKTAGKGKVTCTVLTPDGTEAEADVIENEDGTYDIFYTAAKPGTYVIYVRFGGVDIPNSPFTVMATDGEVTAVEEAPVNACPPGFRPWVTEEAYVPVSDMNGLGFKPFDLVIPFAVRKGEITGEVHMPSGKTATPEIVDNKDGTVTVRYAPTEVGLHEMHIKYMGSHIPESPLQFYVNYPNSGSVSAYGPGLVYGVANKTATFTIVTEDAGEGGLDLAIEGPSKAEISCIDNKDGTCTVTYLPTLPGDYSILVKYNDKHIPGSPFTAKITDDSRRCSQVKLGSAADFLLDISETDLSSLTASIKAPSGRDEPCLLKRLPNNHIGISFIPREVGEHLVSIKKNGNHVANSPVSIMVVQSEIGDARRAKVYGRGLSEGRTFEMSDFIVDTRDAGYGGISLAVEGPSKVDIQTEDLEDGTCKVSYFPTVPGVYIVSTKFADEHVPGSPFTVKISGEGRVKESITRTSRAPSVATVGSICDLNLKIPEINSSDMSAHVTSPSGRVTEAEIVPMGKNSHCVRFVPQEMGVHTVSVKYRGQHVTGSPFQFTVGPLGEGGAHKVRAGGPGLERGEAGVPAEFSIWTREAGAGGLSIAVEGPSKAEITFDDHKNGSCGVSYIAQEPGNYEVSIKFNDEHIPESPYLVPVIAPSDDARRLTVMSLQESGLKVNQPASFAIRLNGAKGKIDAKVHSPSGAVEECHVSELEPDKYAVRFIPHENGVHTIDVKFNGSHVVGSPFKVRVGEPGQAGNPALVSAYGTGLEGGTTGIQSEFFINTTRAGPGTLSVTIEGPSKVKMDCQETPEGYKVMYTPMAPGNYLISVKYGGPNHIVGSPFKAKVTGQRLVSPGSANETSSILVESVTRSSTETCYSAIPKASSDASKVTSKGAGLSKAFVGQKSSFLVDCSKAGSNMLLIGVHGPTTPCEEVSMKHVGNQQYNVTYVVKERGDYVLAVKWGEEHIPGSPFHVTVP
Sequence of UniProt Q12904 (Q12904 whole entry): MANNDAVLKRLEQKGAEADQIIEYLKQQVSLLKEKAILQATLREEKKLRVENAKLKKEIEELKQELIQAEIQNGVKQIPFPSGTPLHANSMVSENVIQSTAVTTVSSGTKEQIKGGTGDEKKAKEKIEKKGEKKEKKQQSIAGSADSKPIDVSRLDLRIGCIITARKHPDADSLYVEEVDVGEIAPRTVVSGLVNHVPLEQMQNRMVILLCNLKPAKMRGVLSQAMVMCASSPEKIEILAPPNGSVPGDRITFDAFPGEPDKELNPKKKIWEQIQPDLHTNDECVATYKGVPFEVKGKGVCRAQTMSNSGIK
Sequence of UniProt O00264 (O00264 whole entry): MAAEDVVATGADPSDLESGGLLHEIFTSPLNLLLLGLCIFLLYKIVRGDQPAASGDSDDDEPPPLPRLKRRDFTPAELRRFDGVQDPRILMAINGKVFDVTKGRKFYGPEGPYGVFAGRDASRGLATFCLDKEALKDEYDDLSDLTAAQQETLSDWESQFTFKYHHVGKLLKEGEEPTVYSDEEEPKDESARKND

| Target | lysine labeling ratio R10:1 |
| --- | --- |
| SDC2 (lysine site: K111) (UniProt P34741) | 1.38 (active) |
| LAMB1 (lysine site: K1579) (UniProt P07942) | 2.82 |
| UniProt P59998 (lysine site: K44) | 7.73 |
| UniProt P08727 (lysine site: K168) | 4.76 |
| FLNB (lysine site: K1372) (UniProt O75369) | 2.69 |
| PGRMC1 (lysine site: K105) (UniProt O00264) | 2.63 |
| PFKP (lysine site: K109) (UniProt Q01813) | 1.5 (active) |
| XRCC6 (lysine site: K189) (UniProt P12956) | 4 |
| UniProt P55072 (lysine site: K696) | 1.22 (active) |
| FN1 (lysine site: K269) (UniProt P02751) | 9.87 |
| TFRC (lysine site: K665) (UniProt P02786) | 1.78 (active) |
| HSP90B1 (lysine site: K142) (UniProt P14625) | 2.93 |
| UniProt Q15149 (lysine site: K3925) | 3.1 |
| DISP1 (lysine site: K908) (UniProt Q96F81) | 3.35 |
| CTNNA1 (lysine site: K16) (UniProt P35221) | 3.72 |
| MARS (lysine site: K729) (UniProt P56192) | 1.58 (active) |
| L1CAM (lysine site: K180) (UniProt P32004) | 1.59 (active) |
| UniProt P60709 (lysine site: K18) | 4.98 |
| MYH9 (lysine site: K1387) (UniProt P35579) | 1.88 (active) |
| FAT1 (lysine site: K2553) (UniProt Q14517) | 2.67 |

| Target | lysine labeling ratio R10:1 |
| --- | --- |
| DDX5 (lysine site: K207) (UniProt P17844) | 4.37 |
| UniProt O60245 (lysine site: K484) | 1.3 (active) |
| PSME2 (lysine site: K15) (UniProt Q9UL46) | 6.45 |
| TCP1 (lysine site: K400) (UniProt P17987) | 2.68 |
| DSTN (lysine site: K19) (UniProt P60981) | 1.87 (active) |
| UniProt Q8WXI7 (lysine site: K13676) | 3.84 |
| ECE1 (lysine site: K676) (UniProt P42892) | 3.15 |
| UniProt Q12904 (lysine site: K35) | 1.92 (active) |
| MSN (lysine site: K3) (UniProt P26038) | 8.6 |
| COL5A1 (lysine site: K905) (UniProt P20908) | 3.42 |
| MYH9 (lysine site: K1867) (UniProt P35579) | 2.53 |
| THBS1 (lysine site: K306) (UniProt P07996) | 2.27 |
| NPR3 (lysine site: K127) (UniProt P17342) | 4.43 |
| RPL14 (lysine site: K103) (UniProt P50914) | 3.31 |
| VIM (lysine site: K120) (UniProt P08670) | 10 |
| THRAP3 (lysine site: K519) (UniProt Q9Y2W1) | 3.8 |
| TLN1 (lysine site: K1190) (UniProt Q9Y490) | 14.3 |
| SLC4A2 (lysine site: K975) (UniProt P04920) | 2.29 |
| STOML2 (lysine site: K187) (UniProt Q9UJZ1) | 1.1 (active) |
| EEF1G (lysine site: K132) (UniProt P26641) | 1.81 (active) |
